This passage reports outcome results from PubChem BioAssay AID720597 (Broad Institute, 2013).

Structures are written as SMILES. Measured potencies and affinities stand elsewhere. Calls of active or inactive are those of the source.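 Rule for the calls: active = fitted half-maximal dose no more than twice the top valid tested dose, for compounds that lower signal; inconclusive = fit invalid, or curve flat with activity between -70 and -30; inactive = potency past limit, curve flat within ±30, or signal increasing.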

For the test, the target named is NAD-dependent protein deacylase sirtuin-5, mitochondrial (Homo sapiens) (UniProt Q9NXA8). As to the kind of experiment: SIRT5 deacylase inhibitors, dose response, biochemical, fluorescence imaging, cherry-pick, set 6 (AID 720597).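 Note: lower AMC signal can also come from blocking the trypsin step.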 Conditions: Purified SirT5, succinyl-peptide-AMC/trypsin fluorescence; series mostly up to 15 µM.
Chain of NAD-dependent protein deacylase sirtuin-5, mitochondrial (Homo sapiens) (Q9NXA8 whole entry, looked up): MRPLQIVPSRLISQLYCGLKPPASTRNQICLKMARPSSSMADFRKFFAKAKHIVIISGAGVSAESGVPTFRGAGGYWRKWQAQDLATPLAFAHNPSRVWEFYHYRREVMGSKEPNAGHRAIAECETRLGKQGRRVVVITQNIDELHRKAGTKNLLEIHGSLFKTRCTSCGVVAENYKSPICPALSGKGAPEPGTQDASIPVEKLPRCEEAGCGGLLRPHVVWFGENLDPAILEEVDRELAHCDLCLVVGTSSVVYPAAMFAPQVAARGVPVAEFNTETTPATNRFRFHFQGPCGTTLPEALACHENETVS
`COc1ccccc1C#Cc1cnc2c(c1)C(=O)N([C@@H](C)CO)C[C@H](C)[C@@H](CN(C)C)O2`: the compound was called inactive.

Turning to `C[C@@H]1CN([C@@H](C)CO)S(=O)(=O)c2ccc(/C=C/c3ccccc3)cc2O[C@@H]1CN(C)C(=O)C1CC1`, the compound was called inactive.

With `C[C@H](CO)N1C[C@H](C)[C@H](CN(C)C(=O)Nc2ccc(C(F)(F)F)cc2)OCCCC[C@H](C)Oc2ccc(NS(=O)(=O)c3ccc(Cl)cc3)cc2C1=O`, the compound was called inactive.

In the case of `C[C@H]1CN([C@@H](C)CO)S(=O)(=O)c2ccc(/C=C/c3ccccc3)cc2O[C@@H]1CN(C)C(=O)NC1CCCC1`, the compound was classed as inactive.

As for `C[C@@H]1CN([C@H](C)CO)S(=O)(=O)c2ccc(C#CC(C)(C)O)cc2O[C@@H]1CN(C)Cc1ccc(-c2ccccc2)cc1`, the compound was classed as inactive.

Consider `C[C@H](CO)N1C[C@H](C)[C@H](CN(C)Cc2ccc(-c3ccccc3)cc2)Oc2ccc(NC(=O)CCCCCC(=O)Nc3ccccc3N)cc2C1=O`, for which the outcome was inactive.

As to `Cc1noc(C)c1NC(=O)Nc1ccc2c(c1)C(=O)N([C@H](C)CO)C[C@@H](C)[C@@H](CN(C)Cc1ccc(C(=O)Nc3ccccc3N)cc1)O2`, the compound was classed as inactive.

For the compound `C[C@H]1CN([C@@H](C)CO)C(=O)c2c(c3ccccc3n2C)-c2ccccc2CO[C@@H]1CN(C)Cc1cccc2c1OCCCO2`, the call was inactive.

As to `C[C@@H]1CN([C@H](C)CO)C(=O)c2cc(NS(=O)(=O)c3ccc(F)cc3)ccc2O[C@@H](C)CCCCO[C@@H]1CN(C)S(=O)(=O)c1ccc(Cl)cc1`, the compound was classed as inactive.

For the compound `CN1c2ccc(-c3ccc(F)cc3)cc2[C@@H]2[C@@H](CCN2C(=O)c2ccncc2)[C@@H]1CO`, the call was inactive.

As to `COc1cccc(C(=O)Nc2ccc3c(c2)C(=O)N(C)C[C@H](OC)[C@@H](C)CN(CCc2ccccc2)[C@H](C)CO3)c1`, the outcome was inactive.

In the case of `COCCNC(=O)c1cc2c(c(-c3cccc(-c4cccc(F)c4)c3)n1)[C@H](CCO)N(S(=O)C(C)(C)C)C2` (some centres undefined), the call was inactive.

Turning to `CO[C@H]1CN(C)C(=O)c2cccc(C#N)c2OC[C@H]2O[C@H](CC[C@@H]2OC)CCN(C)C(=O)[C@H]1C`, the compound was classed as inactive.

`CC(=O)NC[C@@H]1[C@@H](c2ccc(-c3ccccc3F)cc2)[C@@H](CO)N1CCC(F)(F)F`: the call was inactive.

On to `COc1cccc(S(=O)(=O)N(C)C[C@@H]2Oc3cc(C4=CCCCC4)ccc3S(=O)(=O)N([C@H](C)CO)C[C@H]2C)c1`, for which the compound was classed as inactive.

In the case of `C[C@H]1CN([C@@H](C)CO)S(=O)(=O)c2ccc(-c3cccc(F)c3)cc2O[C@@H]1CN(C)C(=O)Nc1cc(F)ccc1F`, the compound was called inactive.

Consider `C[C@H](CO)N1C[C@H](C)[C@H](CN(C)S(=O)(=O)c2ccc(Cl)cc2)OCc2ccccc2-c2c(n(C)c3ccccc23)C1=O`, for which the result was inactive.

For `COc1ccc(S(=O)(=O)N(C)C[C@H]2OCCCC[C@H](C)Oc3ccc(NS(=O)(=O)c4ccc(F)cc4)cc3C(=O)N([C@H](C)CO)C[C@H]2C)cc1`, the outcome was inactive.

Consider `Cc1ccc(S(=O)(=O)N(C)C[C@@H]2OCCCC[C@H](C)Oc3ccc(NS(=O)(=O)c4ccc(F)cc4)cc3C(=O)N([C@H](C)CO)C[C@@H]2C)cc1`, for which the result was inactive.

For `CC(=O)N1CC(=O)N2[C@@H](CO)[C@H](c3ccc(-c4ccc(C(=O)N(C)C)cc4)cc3)[C@@H]2C1`, the call was inactive.

In the case of `O=C(Nc1ccccc1)N1C[C@@H]2[C@H](c3ccccc31)[C@@H](CO)N2CC1CCCC1`, the outcome was inactive.

Regarding `O=C(C[C@@H]1CC[C@@H](NS(=O)(=O)c2ccc(F)cc2)[C@@H](CO)O1)N1CCC(Cc2ccccc2)CC1`, the call was inactive.

For `CCC(=O)NC[C@H]1[C@@H](c2ccccc2)[C@H](CO)N1C(=O)C1CCC1`, the compound was called inactive.

`C[C@H](O)C#Cc1ccc2c(c1)O[C@H](CN(C)Cc1ccc(-c3ccccc3)cc1)[C@H](C)CN([C@@H](C)CO)S2(=O)=O`: the call was inactive.

For `C/C=C/c1ccc([C@H]2[C@@H](CO)N(CC3CCCCC3)[C@@H]2CNC(C)C)cc1`, the compound was called inactive.

Regarding `Cc1ccccc1S(=O)(=O)N[C@H]1CC[C@@H](CCn2cc(Cc3ccccc3)nn2)O[C@H]1CO`, the compound was called inactive.

As for `CN(C)c1ccc2c(c1)[C@H]1C[C@H](CC(=O)NCc3ccc(Oc4ccccc4)cc3)O[C@H](CO)[C@H]1O2`, the compound was classed as inactive.

Regarding `C[C@H]1CN([C@@H](C)CO)S(=O)(=O)c2ccc(C#Cc3ccc(F)cc3)cc2O[C@@H]1CN(C)C(=O)NC1CCCCC1`, the outcome was inactive.

With `COc1cccc(NC(=O)N2CC(=O)N3[C@@H](CO)[C@H](c4ccc(C#CCC5CCCC5)cc4)[C@@H]3C2)c1`, the compound was called inactive.
